Reference: the supplement of paper PMC11732987, “Enantioselective OTUD7B fragment discovery through chemoproteomics screening and high-throughput optimisation” (Communications Chemistry, 2025)

Columns and labels:
Test in all cases: log2 ratio of Biotin-Ahx-Ub-VS probe labelling (fragment/DMSO); higher = less target engagement (more negative = stronger competition), active = hit call of the paper (q ≤ 0.05, log2 ratio ≤ -1)
Settings in all cases: compound concentration: 200 uM; treatment time: 3 h
[1] = biological target: USP34 (UniProt Q70CQ2)
Chain of USP34 (Q70CQ2 whole entry, the tested form may be a part): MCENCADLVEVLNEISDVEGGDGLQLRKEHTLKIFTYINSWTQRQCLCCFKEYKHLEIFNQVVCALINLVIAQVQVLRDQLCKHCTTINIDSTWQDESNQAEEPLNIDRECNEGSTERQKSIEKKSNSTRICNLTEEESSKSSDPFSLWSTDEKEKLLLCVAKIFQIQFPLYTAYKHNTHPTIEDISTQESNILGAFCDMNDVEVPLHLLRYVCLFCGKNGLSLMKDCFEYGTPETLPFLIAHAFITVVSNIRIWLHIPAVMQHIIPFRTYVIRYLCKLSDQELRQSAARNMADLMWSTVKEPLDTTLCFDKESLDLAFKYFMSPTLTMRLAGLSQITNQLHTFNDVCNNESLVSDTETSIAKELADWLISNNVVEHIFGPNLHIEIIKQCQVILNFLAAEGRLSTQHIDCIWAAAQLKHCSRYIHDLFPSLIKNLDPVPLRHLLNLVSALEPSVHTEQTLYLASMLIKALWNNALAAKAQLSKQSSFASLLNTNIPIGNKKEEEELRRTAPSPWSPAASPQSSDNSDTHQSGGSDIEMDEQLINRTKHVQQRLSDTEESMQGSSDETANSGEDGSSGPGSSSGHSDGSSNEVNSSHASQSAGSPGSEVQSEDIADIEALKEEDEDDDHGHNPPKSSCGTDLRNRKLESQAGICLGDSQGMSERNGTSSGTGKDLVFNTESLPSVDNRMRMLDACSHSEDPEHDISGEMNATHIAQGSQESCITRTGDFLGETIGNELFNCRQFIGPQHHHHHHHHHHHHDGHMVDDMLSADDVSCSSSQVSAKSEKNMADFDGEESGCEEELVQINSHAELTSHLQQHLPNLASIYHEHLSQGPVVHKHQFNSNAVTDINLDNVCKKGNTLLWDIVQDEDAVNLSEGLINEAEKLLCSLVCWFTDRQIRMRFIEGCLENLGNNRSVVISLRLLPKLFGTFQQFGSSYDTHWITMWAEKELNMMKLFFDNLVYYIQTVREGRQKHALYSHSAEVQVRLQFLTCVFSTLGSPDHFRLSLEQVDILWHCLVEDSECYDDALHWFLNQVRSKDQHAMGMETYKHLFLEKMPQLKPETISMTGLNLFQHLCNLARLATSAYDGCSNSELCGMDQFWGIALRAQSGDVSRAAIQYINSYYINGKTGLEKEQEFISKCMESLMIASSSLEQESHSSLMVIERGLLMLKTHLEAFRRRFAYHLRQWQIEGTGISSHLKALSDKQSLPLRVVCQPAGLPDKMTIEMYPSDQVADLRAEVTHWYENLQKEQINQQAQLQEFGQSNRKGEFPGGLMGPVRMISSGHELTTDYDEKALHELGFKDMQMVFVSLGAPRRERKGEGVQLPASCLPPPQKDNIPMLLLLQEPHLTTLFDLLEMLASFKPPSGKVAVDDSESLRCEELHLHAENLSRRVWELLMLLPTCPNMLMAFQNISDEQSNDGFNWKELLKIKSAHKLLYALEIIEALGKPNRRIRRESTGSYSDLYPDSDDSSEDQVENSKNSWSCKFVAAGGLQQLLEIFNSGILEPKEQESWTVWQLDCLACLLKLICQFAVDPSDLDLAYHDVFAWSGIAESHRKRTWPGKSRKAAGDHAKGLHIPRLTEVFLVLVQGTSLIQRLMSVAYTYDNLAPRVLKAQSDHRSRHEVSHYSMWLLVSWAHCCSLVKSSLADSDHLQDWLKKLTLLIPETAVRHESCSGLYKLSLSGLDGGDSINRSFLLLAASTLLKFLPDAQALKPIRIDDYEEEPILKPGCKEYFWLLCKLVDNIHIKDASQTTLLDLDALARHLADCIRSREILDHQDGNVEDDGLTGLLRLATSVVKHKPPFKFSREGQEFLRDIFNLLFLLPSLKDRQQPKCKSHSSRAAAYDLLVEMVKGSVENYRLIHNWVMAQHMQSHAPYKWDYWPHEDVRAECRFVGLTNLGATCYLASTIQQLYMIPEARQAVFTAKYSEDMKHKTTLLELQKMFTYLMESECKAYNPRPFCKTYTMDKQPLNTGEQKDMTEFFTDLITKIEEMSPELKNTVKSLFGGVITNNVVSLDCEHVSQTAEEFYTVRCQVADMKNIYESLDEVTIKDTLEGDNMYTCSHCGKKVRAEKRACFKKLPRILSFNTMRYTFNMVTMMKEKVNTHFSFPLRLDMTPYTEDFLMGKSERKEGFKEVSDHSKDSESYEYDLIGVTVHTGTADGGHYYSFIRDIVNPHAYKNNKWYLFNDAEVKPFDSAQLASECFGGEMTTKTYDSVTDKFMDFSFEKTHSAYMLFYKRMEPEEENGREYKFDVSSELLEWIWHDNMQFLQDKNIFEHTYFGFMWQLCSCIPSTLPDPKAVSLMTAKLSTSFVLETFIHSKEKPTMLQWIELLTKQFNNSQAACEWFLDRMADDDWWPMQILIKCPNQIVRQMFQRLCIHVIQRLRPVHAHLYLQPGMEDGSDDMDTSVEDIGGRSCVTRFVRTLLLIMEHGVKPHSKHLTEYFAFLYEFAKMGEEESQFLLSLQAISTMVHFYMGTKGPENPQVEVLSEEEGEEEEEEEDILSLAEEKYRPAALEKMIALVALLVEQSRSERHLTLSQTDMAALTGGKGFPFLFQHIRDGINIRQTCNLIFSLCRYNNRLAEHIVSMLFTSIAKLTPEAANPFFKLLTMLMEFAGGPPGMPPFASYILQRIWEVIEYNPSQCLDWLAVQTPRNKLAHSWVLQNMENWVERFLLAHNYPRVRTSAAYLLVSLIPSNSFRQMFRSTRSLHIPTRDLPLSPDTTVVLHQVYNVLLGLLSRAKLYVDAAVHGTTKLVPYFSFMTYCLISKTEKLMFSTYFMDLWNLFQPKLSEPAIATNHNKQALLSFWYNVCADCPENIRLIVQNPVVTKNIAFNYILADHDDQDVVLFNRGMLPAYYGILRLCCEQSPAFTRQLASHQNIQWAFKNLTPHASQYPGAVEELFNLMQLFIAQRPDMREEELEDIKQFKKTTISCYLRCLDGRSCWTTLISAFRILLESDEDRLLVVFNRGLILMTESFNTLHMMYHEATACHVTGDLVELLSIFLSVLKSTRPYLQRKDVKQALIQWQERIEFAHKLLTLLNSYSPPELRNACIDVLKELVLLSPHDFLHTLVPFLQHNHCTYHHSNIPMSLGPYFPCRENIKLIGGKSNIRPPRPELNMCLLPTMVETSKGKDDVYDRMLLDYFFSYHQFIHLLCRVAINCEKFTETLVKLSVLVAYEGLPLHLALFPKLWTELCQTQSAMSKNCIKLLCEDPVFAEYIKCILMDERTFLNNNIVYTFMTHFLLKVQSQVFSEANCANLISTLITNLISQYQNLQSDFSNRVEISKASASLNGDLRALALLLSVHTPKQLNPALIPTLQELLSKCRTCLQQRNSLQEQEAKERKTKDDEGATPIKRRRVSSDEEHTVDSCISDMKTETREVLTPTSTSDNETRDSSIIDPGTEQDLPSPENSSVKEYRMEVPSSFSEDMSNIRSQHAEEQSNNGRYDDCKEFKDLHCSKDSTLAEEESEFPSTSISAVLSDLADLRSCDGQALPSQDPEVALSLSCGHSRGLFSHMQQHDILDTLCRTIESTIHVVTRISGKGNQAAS
In short: (§1)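 Each value is an average log2 ratio of fragment to vehicle, tested by unpaired t-test. The underlying Spectronaut label-free quantities were global-median-normalised, and only proteins with ≥2 unique peptides were included. Triplicate HEK293T lysate samples (495 µg) were exposed to fragment at 200 µM or vehicle for 3 h, then to Biotin-Ahx-Ub-VS at 0.5 µM final for 1 h, before NeutrAvidin enrichment of labelled DUBs, LysC and trypsin digestion, and diaPASEF LC-MS/MS.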

[2] = biological target: T1, USP36 (UniProt Q9P275)
T1 sequence (whole entry): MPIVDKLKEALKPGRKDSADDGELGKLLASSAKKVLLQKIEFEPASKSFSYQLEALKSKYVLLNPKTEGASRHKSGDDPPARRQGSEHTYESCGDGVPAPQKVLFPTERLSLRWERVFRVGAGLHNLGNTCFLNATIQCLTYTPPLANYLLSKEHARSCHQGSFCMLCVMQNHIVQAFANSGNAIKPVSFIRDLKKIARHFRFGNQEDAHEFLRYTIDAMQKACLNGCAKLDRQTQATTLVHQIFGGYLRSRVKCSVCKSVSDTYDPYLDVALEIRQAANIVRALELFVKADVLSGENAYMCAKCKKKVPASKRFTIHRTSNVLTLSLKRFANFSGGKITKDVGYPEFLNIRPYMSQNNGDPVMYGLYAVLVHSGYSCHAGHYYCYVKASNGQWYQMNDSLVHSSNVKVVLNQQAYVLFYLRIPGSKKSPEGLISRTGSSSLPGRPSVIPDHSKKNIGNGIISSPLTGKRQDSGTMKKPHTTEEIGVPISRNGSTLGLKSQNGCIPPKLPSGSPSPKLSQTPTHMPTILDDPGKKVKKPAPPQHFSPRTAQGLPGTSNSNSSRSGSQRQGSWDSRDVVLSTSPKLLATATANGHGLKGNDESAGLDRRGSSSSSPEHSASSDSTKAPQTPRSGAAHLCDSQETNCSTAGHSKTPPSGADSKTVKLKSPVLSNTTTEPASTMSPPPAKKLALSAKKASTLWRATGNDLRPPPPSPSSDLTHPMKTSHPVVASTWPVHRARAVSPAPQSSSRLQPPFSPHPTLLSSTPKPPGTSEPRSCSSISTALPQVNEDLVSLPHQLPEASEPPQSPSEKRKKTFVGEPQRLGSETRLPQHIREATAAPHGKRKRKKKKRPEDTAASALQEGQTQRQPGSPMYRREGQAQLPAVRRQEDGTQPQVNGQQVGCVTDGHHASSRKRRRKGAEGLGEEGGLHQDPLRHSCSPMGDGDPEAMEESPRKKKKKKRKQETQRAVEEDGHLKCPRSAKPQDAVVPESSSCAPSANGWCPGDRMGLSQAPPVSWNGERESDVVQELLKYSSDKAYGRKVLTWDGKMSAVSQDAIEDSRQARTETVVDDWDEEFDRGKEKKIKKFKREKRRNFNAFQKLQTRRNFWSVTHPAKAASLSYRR
In short: as §1

[3] = biological target: T2, USP38 (UniProt Q8NB14)
T2 sequence (whole entry): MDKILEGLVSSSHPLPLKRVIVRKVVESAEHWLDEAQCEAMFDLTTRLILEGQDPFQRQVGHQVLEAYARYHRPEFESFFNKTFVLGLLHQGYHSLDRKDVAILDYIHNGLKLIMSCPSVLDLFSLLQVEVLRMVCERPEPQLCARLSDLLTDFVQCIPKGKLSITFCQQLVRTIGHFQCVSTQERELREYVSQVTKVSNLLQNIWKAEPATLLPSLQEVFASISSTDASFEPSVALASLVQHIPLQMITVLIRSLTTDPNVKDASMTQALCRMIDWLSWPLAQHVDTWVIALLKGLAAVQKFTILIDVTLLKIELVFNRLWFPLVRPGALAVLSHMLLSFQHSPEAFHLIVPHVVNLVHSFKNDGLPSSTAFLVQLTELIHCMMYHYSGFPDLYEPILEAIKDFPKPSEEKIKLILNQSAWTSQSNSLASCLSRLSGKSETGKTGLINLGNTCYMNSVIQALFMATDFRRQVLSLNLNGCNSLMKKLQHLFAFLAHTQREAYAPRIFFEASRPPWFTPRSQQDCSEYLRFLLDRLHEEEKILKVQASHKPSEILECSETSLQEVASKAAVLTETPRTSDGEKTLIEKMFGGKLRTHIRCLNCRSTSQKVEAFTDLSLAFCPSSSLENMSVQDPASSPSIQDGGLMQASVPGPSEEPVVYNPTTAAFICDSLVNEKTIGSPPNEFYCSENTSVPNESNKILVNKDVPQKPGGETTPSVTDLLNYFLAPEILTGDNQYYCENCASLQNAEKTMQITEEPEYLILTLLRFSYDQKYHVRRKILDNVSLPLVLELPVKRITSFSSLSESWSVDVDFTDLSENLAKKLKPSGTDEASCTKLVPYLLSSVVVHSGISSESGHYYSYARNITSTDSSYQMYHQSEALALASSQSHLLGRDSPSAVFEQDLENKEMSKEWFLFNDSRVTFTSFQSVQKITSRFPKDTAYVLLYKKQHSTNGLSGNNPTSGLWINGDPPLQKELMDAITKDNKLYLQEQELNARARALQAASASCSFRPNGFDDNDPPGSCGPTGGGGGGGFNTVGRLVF
In short: as §1

[4] = biological target: T3, USP39 (UniProt Q53GS9)
T3 sequence (whole entry): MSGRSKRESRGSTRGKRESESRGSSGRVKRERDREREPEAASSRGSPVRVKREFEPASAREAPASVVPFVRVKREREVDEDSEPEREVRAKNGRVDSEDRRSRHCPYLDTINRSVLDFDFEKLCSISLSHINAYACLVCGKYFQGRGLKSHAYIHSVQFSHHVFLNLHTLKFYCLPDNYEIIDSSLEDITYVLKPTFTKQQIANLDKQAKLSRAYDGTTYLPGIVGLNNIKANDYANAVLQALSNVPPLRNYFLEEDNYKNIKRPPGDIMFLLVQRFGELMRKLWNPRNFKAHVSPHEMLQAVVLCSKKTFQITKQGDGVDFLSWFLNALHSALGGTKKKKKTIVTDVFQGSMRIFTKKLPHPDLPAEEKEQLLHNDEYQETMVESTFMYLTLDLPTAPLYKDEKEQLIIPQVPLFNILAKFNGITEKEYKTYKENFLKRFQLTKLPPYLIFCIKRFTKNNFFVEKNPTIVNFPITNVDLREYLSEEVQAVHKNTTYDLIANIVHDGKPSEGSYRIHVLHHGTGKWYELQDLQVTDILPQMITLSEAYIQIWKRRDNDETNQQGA
In short: as §1

[5] = biological target: T4, USP4 (UniProt Q13107)
T4 sequence (whole entry): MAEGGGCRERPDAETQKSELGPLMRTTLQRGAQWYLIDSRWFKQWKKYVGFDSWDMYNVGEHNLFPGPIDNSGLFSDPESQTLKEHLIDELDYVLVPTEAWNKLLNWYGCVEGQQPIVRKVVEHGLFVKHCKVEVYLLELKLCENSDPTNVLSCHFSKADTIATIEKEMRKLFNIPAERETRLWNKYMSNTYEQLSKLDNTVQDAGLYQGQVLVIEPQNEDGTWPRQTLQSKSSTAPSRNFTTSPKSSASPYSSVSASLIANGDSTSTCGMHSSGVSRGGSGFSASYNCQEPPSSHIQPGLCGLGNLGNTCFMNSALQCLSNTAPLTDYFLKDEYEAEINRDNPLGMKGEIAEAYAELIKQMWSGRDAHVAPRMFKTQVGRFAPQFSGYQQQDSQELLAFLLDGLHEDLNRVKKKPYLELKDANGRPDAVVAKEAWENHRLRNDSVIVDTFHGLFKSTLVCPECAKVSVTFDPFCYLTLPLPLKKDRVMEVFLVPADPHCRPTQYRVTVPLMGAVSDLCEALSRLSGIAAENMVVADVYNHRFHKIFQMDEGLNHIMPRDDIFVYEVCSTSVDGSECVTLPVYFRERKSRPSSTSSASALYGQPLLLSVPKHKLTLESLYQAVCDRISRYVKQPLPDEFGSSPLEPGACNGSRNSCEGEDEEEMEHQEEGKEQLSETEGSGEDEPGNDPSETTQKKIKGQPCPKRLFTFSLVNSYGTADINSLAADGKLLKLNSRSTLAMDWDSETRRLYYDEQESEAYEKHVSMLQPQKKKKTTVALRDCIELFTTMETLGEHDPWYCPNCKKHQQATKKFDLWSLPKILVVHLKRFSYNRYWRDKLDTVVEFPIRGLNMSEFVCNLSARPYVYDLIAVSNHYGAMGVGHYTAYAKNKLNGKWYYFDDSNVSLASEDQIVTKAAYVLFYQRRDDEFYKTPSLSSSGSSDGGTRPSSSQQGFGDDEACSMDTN
In short: as §1

Measured: log2 ratio of Biotin-Ahx-Ub-VS probe labelling

CCN(C(=O)CCl)C1CCCCC1
inactive: [1] -0.106 | [2] -0.191 | [3] 0.143 | [4] 0.059 | [5] 0.182
